# Reference: the supplement of paper PMC6135742
# Structures can show the parent of a compound that is named as a salt. ± gives the standard deviation of the averaged measurements. The full ranking holds about 2,600 compounds; the median of “MBP+ mature oligodendrocyte number relative to DMSO vehicle control” is about -0.34, and the highest 2% start at about 13. This excerpt belongs to a sample that is enriched for the highest values.
# Tested on: jimpy (Plp1 jimpy) mouse iPSC-derived oligodendrocyte progenitor cells
# Assay: MBP+ mature oligodendrocyte number relative to DMSO vehicle control (SDs above negative control mean); higher = more surviving jimpy oligodendrocytes (rescue)
# Conditions: 10 µM; 3 days
# Procedure: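 Primary phenotypic screen of >3,000 bioactive compounds (Selleck L1700 and Sigma LO1280 libraries) at a single dose of 10 µM. Compounds were added to jimpy (Plp1 mutant) mouse iPSC-derived OPCs at the start of thyroid hormone-induced oligodendrocyte differentiation, one well per compound in 384-well plates. After 3 days cells were stained for MBP, Sox10 and DAPI and imaged with an Operetta system. MBP+ oligodendrocyte number and total cell number were expressed as the number of SDs above the mean of the DMSO negative control on the same plate (n=16 control wells per plate). Hits were defined as >=4 SD for oligodendrocytes and >=2 SD for total cells.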
row,Compound,MBP+ mature oligodendrocyte number
1,CCN(CC)CCNC(=O)c1ccc(NS(C)(=O)=O)cc1 [Sematilide monohydrochloride monohydrate],-0.439
2,O=C(NCc1ccccc1)c1csc(Nc2ccncn2)n1 [Thiazovivin],-3.47
3,CCCCNc1ncc(-c2ccc(CN3CCOCC3)cn2)c(NC2CCC(O)CC2)n1 (configuration not stated),-4.15
4,O=C1c2ccccc2C(=O)c2c(NCCc3ccc(O)cc3)ccc(NCCc3ccc(O)cc3)c21,-4.41
5,Cc1ccc(C(=O)C(C)CN2CCCCC2)cc1 (configuration not stated) [Tolperisone HCl],5.05
6,Cc1ccc(C(=O)Cn2c3c(sc2=N)CCCC3)cc1 [Pifithrin-? (PFT?)],17
7,S=c1[nH]c(-c2ccccc2)cn1-c1ccccc1,2.54
8,CN(C)c1ccc(/C=C2/C(=O)Nc3ccccc32)cc1,0.789
9,O=c1cc(-c2ccccc2)oc2cc(O)cc(O)c12 [Chrysin],4.59
10,CCN(CC)CCNC(=O)c1cc(Cl)c(N)cc1OC [Metoclopramide hydrochloride],0.304
11,CCOc1cc(N)c(Cl)cc1C(=O)NCC1CN(Cc2ccc(F)cc2)CCO1 (configuration not stated) [Mosapride Citrate],23
12,COc1cc(N)c(Cl)cc1C(=O)OCCN1CCCCC1,-3.81
13,C[C@H]1O[C@@H](Oc2c(-c3cc(O)c(O)c(O)c3)oc3cc(O)cc(O)c3c2=O)[C@@H](O)[C@@H](O)[C@@H]1O [Myricitrin],0.507
14,Nc1ccc(-c2ccc3ccccc3n2)cc1 [BF-170 hydrochloride],0.146
15,O=C(/C=C/c1ccc(O)c(O)c1)c1ccc(O)cc1O [Butein],-4.58
16,CCCCOc1ccc(OCCCN2CCOCC2)cc1 [Pramoxine HCl],14.3
17,O=C(Cc1ccc(-c2ccc(OCCN3CCOCC3)cc2)cn1)NCc1ccccc1,-5.77
18,CCCCOc1ccc(C(=O)CCN2CCCCC2)cc1 [Dyclonine HCl],-1.91
19,CC[C@@H]1C(=O)N(C)c2cnc(Nc3ccc(C(=O)N[C@H]4CC[C@H](N5CCN(CC6CC6)CC5)CC4)cc3OC)nc2N1C(C)C [Volasertib (BI 6727)],< -4.81
20,Cc1c(OCC(F)(F)F)ccnc1C[S+]([O-])c1nc2ccccc2[nH]1 (configuration not stated) [Lansoprazole],7.5 ± 4.5
21,Cc1c(OCC(F)(F)F)ccnc1C[S@@+]([O-])c1nc2ccccc2[nH]1 [Dexlansoprazole],17.2
22,COCCCOc1ccnc(C[S+]([O-])c2nc3ccccc3[nH]2)c1C (configuration not stated) [Rabeprazole sodium],1.61
23,O=C(NCCCNc1nc(Nc2cccc(NC(=O)N3CCCC3)c2)ncc1I)c1cccs1,-6.61
24,NCCCCC(=O)O [5-Aminovaleric acid hydrochloride],-1.14
25,O=C(Nc1cccc2cccnc12)c1ccc(N2C(=O)[C@@H]3[C@H](C2=O)[C@@H]2C=C[C@H]3C2)cc1 [IWR-1-endo],-3.56
26,O=C(C=Cc1ccccc1)NC(NC(=S)Nc1ccc(Cl)cc1)C(Cl)(Cl)Cl (configuration not stated),-0.386

row,Compound,MBP+ mature oligodendrocyte number
1,O=C(/C=C/c1ccccc1)NC(NC(=S)Nc1cccc2cccnc12)C(Cl)(Cl)Cl (configuration not stated) [Salubrinal],19
2,N=C(N)Nc1ccc(C(=O)Oc2ccc3cc(C(=N)N)ccc3c2)cc1 [Nafamostat Mesylate],-3.03
3,NC1CONC1=O (racemic) [DL-Cycloserine],0.353
4,O=C(Nc1cccnc1)N1CCC(Cc2cccc(Oc3ccc(C(F)(F)F)cn3)c2)CC1,19.5
5,O=C(Nc1cccnc1)N1CCC(Cc2cccc(Oc3ccc(C(F)(F)F)cn3)c2)CC1 [PF 3845 hydrate],10.1
6,Cn1ccc2cc3c(cc21)CCN3C(=O)Nc1cccnc1,0.574
7,O=C(Nc1ccccc1Br)N[C@@H]1CCN(c2ccc(C(F)(F)F)cn2)C1,1.22
8,Nc1nccc(Oc2ccc(NC(=O)c3c[nH]cc(-c4ccc(F)cc4)c3=O)cc2F)c1Cl,7.17
9,C[C@@H](O[C@H]1OCCN(Cc2nn(P(=O)(O)O)c(=O)[nH]2)[C@H]1c1ccc(F)cc1)c1cc(C(F)(F)F)cc(C(F)(F)F)c1 [Fosaprepitant dimeglumine salt],-2.44
10,CN1CC(=O)N=C1NC(=O)Nc1cccc(Cl)c1 [Fenobam],-0.794
11,Nc1nc2c(c(=O)[nH]1)C[C@@H](CCc1ccc(C(=O)N[C@@H](CCC(=O)O)C(=O)O)cc1)CN2 [Lometrexol hydrate],0.225
12,CCn1cc(-c2ccnc3[nH]c(-c4cccc(CN(C)C)c4)cc23)c(-c2ccc(NC(=O)N(C)C)cc2)n1,-5.93
13,CN(C)C(=O)c1ccc(S(=O)(=O)c2ccc(NC(=O)[C@@](C)(O)C(F)(F)F)c(Cl)c2)cc1,19.5
14,C[C@H](Oc1cc(-c2cnn(C3CCNCC3)c2)cnc1N)c1c(Cl)ccc(F)c1Cl [(S)-crizotinib],-4.58
15,Cc1ccc(Nc2c(F)cccc2Cl)c(CC(=O)O)c1 [Lumiracoxib],0.263
16,CN1CCC(=C2c3ccccc3CCc3sccc32)CC1 [Pizotifen Malate],-6.09
17,COC(=O)[C@H](c1ccccc1Cl)N1CCc2sccc2C1 [Clopidogrel],1.42
18,Clc1ccccc1CN1CCc2sccc2C1 [Ticlopidine HCl],18.4
19,COC(=O)C1=C(C)NC(C)=C(C(=O)OC)C1c1cccc(NC(=O)NCCCN2CCC(c3cccc(OC)c3)CC2)c1,< -3.85
20,CCc1nc(N)nc(N)c1-c1ccc(Cl)cc1 [Pyrimethamine],49
21,C[n+]1cccc(C(N)=O)c1 [1-Methylnicotinamide chloride],-0.176
22,N#CC[C@H](C1CCCC1)n1cc(-c2ncnc3[nH]ccc23)cn1,2.47
23,c1ccc(-c2[nH]ncc2-c2ccnc3ccccc23)nc1,-2.12
24,CCN(CC)CCOC(=O)C(c1ccccc1)c1ccccc1 [Adiphenine HCl],0.0731
25,CCCC(C(=O)OCCN(CC)CC)(c1ccccc1)c1ccccc1 [SKF-525A hydrochloride],-3.42
26,CCN(CC)CC#CCOC(=O)C(O)(c1ccccc1)C1CCCCC1 (configuration not stated) [Oxybutynin Chloride],13.5

row,Compound,MBP+ mature oligodendrocyte number
1,CCN(CC)CC#CCOC(=O)C(O)(c1ccccc1)C1CCCCC1 (configuration not stated) [Oxybutynin chloride],29.7
2,Cc1cc2nc(NCCCO)n(CC(=O)c3cc(C(C)(C)C)c(O)c(C(C)(C)C)c3)c2cc1C,-4
3,CC[C@H](NC(=O)[C@H](C)NC)C(=O)N1C[C@@H](O)C[C@H]1Cc1c(-c2[nH]c3cc(F)ccc3c2C[C@@H]2C[C@H](O)CN2C(=O)[C@H](CC)NC(=O)[C@H](C)NC)[nH]c2cc(F)ccc12 [Birinapant],-5.76
4,NCCCCCNCC12CC3CC(CC(C3)C1)C2 [IEM 1754 dihydrobroMide],-4.82
5,O=C1NCN(c2ccccc2)C12CCN(CCCC(c1ccc(F)cc1)c1ccc(F)cc1)CC2 [Fluspirilene],-4.41
6,O=C1NCC2(CCN(CCc3ccccc3)CC2)O1 [Fenspiride HCl],21.6
7,O=C1NCC2(CCN(CCc3ccccc3)CC2)O1 [Fenspiride hydrochloride],10.5
8,O=C(O)P(=O)(O)O [Foscarnet Sodium],-1.56
9,CC(=O)OC[C@H]1O[C@@H]([S-])[C@H](OC(C)=O)[C@@H](OC(C)=O)[C@@H]1OC(C)=O.CCP(CC)CC.[Au+] [Auranofin],< -3.85
10,CC1(C)O[C@@H]2C[C@H]3[C@@H]4CCC5=CC(=O)C=C[C@]5(C)[C@H]4[C@@H](O)C[C@]3(C)[C@]2(C(=O)CO)O1 [Desonide],9.44
11,C[C@]12C=CC(=O)C=C1CC[C@@H]1[C@@H]2[C@@H](O)C[C@@]2(C)[C@H]1CC[C@]2(O)C(=O)CO [Prednisolone],7.54
12,CCCC1O[C@@H]2C[C@H]3[C@@H]4CCC5=CC(=O)C=C[C@]5(C)[C@H]4[C@@H](O)C[C@]3(C)[C@]2(C(=O)CO)O1 (some centres not stated) [Budesonide],13.4 ± 10
13,Nc1ccccc1NC(=O)c1ccc(CNc2nccc(-c3cccnc3)n2)cc1 [Mocetinostat (MGCD0103)],< -6.7
14,"CC(O)C(O)[C@H]1CNc2nc(N)[nH]c(=O)c2N1 (stereo partly drawn) [(6R)-5,6,7,8-Tetrahydro-L-biopterin hydrochloride]",-1.5
15,"CCCn1c(=O)c2c(ncn2C)n(CCC)c1=O [1,3-Dipropyl-7-methylxanthine]",0.502
16,CO/N=C(\C(=O)N[C@@H]1C(=O)N2C(C(=O)O)=C(Cn3ccc(=N)n3CCO)CS[C@H]12)c1csc(N)n1 [Cefoselis Sulfate],0.982
17,CC(C)[C@H](NC(=O)c1ccc2ccccc2n1)C(=O)N[C@@H](CC(=O)O)C(=O)COc1c(F)cccc1F,24.8
18,CC(C)C[C@H](NC(=O)[C@@H](NC(=O)c1cccc(-c2ccccc2)n1)[C@@H](C)O)B(O)O,< -6.7
19,C[C@H](NC(=O)C(=O)Nc1ccccc1C(C)(C)C)C(=O)N[C@@H](CC(=O)O)C(=O)COc1c(F)c(F)cc(F)c1F [Emricasan],10.3
20,NC[C@@H]1O[C@H](c2ccccc2)Cc2c1ccc(O)c2O,-0.675
21,NC(N)=NC(N)=Nc1ccccc1 [1-Phenylbiguanide],0.289
22,C[C@]12CC[C@H](O)CC1=CC[C@@H]1[C@@H]2CC[C@]2(C)C(n3cnc4ccccc43)=CC[C@@H]12 [Galeterone],16.8
23,CC(=O)[C@H]1CC[C@H]2[C@@H]3CC=C4C[C@@H](O)CC[C@]4(C)[C@H]3CC[C@]12C [Pregnenolone],-3.89
24,CC[C@H](/C=C/[C@@H](C)[C@H]1CC[C@H]2[C@@H]3CC=C4C[C@@H](O)CC[C@]4(C)[C@H]3CC[C@]12C)C(C)C [Stigmasterol],-1.84
25,CC(C)C[C@H](NP(=O)(O)O[C@H]1O[C@H](C)[C@@H](O)[C@H](O)[C@@H]1O)C(=O)N[C@@H](Cc1c[nH]c2ccccc12)C(=O)O [Phosphoramidon disodium],-0.211
